PNC assembly inh: High Content Assay for Compounds that inhibit the Assembly of the Perinucleolar Compartment | actives 3.1% (n = 140,000) | activity change (PNC), negative = inhibition, % at 10 µM | PC3M PTB-GFP, PNC prevalence imaging, 16 h; hits give low values;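 active means readout at or below -70, meaning at least 70% loss of cells showing the perinucleolar compartment, a nuclear body marking cancer cells; inconclusive means readout between -30 and a set limit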;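 further: plate controls were DMSO wells for no effect and camptothecin positive control wells for full effect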
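Read-out is percentage of cells bearing a perinucleolar compartment, from automated 20x imaging of fixed, Hoechst-stained PC3M PTB-GFP cells. Cells were seeded 4 h, then exposed 16 h to compound (23 nl of library stock) in duplicate plates.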
ALOX12 inhib: qHTS Assay for Inhibitors of 12-hLO (12-human lipoxygenase); purified 12-hLO, xylenol orange hydroperoxide absorbance; Potency, µM (top dose mostly 57.1 µM), without a hit: top-dose activity change, negative = inhibition, usual class: inhibitors; actives 0.12% (n = 150,000); AID 1452, 2008; active means well fitted inhibition curve with a large enough effect; inconclusive means small, poorly fitted or top-dose-only effect; further: potency means the concentration at half of the fitted maximal effect; nearly all actives have a fitted effect of over 55% in size
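Purified human 12hLO (150 nM), preincubated 15 min with compound, then 40 uM arachidonic acid for 30 min, room temperature, Hepes pH 7.0 with 0.01% Triton X-100. Hydroperoxide detected by ferrous iron/xylenol orange; 573/405 nm absorbance ratio gives reaction progress.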
LMNA splice mod: qHTS Assay for Modulators of Lamin A Splicing. Potency, µM (titrated, usually from 46.1 µM), for inactives: at the highest dose ratio change, negative = inhibition, actives largely listed as inhibitors. actives 0.01% (n = 200,000). HeLa LMNA splicing GFP/RFP minigene ratio, 48 h. AID 1487, 2009; active means well fitted inhibition curve with a large enough effect in the signal ratio, with a control signal flat, not every such curve was filed as active; inconclusive means small, poorly fitted or top-dose-only effect, or effect the other way, or a change in a side signal; the % refers to the signal ratio; further: potency means the concentration at half of the fitted maximal effect
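S3 HeLa cells stably expressing lamin A-EGFP splicing minigene plus DsRed2, 600 cells/well, 48 h compound exposure at 37C. Laser-scanning cytometry; analysed as GFP (500-530 nm)/RFP (575-640 nm) total intensity ratio; 0.5% DMSO vehicle.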
ALDH1A1 block: qHTS Assay for Inhibitors of Aldehyde Dehydrogenase 1 (ALDH1A1) | Potency, µM (titrated, usually from 75.3 µM), without a hit: at the top dose activity, negative = inhibition, usual class: inhibitors | actives 7.3% (n = 220,000) | Purified ALDH1A1, NADH fluorescence, propionaldehyde substrate;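 further: potency means the concentration at half of the fitted maximal effect; plate controls were no enzyme wells and a reference inhibitor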
Target sequence (P00352 whole entry, looked up): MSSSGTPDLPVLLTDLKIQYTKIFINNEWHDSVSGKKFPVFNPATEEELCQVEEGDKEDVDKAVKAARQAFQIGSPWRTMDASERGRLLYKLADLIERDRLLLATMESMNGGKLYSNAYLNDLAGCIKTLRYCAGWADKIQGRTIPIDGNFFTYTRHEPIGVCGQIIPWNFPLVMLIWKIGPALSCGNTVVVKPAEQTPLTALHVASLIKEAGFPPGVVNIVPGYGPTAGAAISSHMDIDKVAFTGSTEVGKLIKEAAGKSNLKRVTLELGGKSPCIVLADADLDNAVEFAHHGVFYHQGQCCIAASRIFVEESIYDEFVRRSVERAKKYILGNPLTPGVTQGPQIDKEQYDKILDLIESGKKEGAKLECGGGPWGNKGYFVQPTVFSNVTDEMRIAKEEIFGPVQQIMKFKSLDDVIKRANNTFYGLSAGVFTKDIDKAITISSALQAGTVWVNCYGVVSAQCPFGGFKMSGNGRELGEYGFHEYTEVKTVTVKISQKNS
HPGD block: qHTS Assay for Inhibitors of HPGD (15-Hydroxyprostaglandin Dehydrogenase); 15-hydroxyprostaglandin dehydrogenase [NAD(+)] (Homo sapiens), P15428; AID 894, 2007; actives 4.3% (n = 150,000); Potency, µM, for inactives: at the highest dose activity change, negative = inhibition, actives largely listed as inhibitors; purified HPGD, NADH fluorescence kinetic, PGE2 substrate; further: potency means the concentration at half of the fitted maximal effect
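NADH formation kinetics: reaction with 30 uM PGE2 and 1 mM NAD+ (final), 20 nM enzyme, Tris-HCl pH 8 with Tween 20, after 15 min compound preincubation at room temperature. Fluorescence change, last versus first of five reads.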
* marks the source's active call; other numbers are inactive results; [ ] = another dose, or the depositor's remark. Sampled rows, rich in hits. Any-hit rate of the full collection: about 10%. Unless noted, the call rests on the fitted dose curve; in most records, active means well fitted inhibition curve with a large enough effect (not every such curve was filed as active); inconclusive means small, poorly fitted or top-dose-only effect, or another doubt; inactive means no such curve, though single readings can be large or run the other way. Unless noted, on the % scale 0 is the no-effect control and ±100 the full control effect.

Cc1cc(-n2c(C)cc(C(=O)CN3C(=O)NC4(CCCCC4)C3=O)c2C)no1 was read as PNC assembly inh inconclusive, ALOX12 inhib -1%, LMNA splice mod -12%, ALDH1A1 block -6% and HPGD block -11%.
Screening CCOC(=S)NC(=O)c1sc2ccccc2c1Cl returned PNC assembly inh -109*, ALOX12 inhib -15%, LMNA splice mod -6%[0.0737 µM], ALDH1A1 block 0.35µM* and HPGD block -25%.
Screening CCOc1ccccc1NC(=O)Cn1ccn(Cc2ccc(C)cc2)c(=O)c1=O returned LMNA splice mod 3%[46 µM].
Screening Cc1cccc(C(=O)Nc2ccc(N3CC=C(c4ccccc4C)CC3)c(C(=O)O)c2)c1 returned LMNA splice mod 9%[46 µM].
`CN1CCN(C(c2cccnc2)c2ccc3cccnc3c2O)CC1` (centres undefined) gave PNC assembly inh inconclusive, ALOX12 inhib 1.6µM*, LMNA splice mod 9%, ALDH1A1 block 1.9µM* and HPGD block -29%.
For C=CCN1c2ccccc2[C@]23C[C@@H](C(=O)OC)N(C(=O)COCc4ccccc4)C2=NC(C(=O)OC)=C(C(=O)OC)[C@H]13 the results were ALOX12 inhib 4%[11.4 µM], LMNA splice mod inconclusive, ALDH1A1 block 7%[13.5 µM] and HPGD block 0%.
COc1ccc(C2C(C#N)=C(N)Oc3cc(C)n(Cc4ccco4)c(=O)c32)cc1 (centres undefined) was read as PNC assembly inh 25, ALOX12 inhib 3%, LMNA splice mod -2%, ALDH1A1 block inconclusive and HPGD block 3%.
`CC1=NN(C(=S)Nc2ccccc2)C(c2ccccc2)C1` (centres undefined) gave PNC assembly inh 12, ALOX12 inhib -1%, LMNA splice mod 8%, ALDH1A1 block -12% and HPGD block -3%.
For CCCOC(=O)CN1C(=O)c2ccccc2C1=O the results were PNC assembly inh -13, ALOX12 inhib -5%, LMNA splice mod 16%, ALDH1A1 block 22µM* and HPGD block -6%.
Screening Cc1ccc(-n2c(Cc3cccs3)nnc2SCC(=O)Nc2ccc(S(N)(=O)=O)cc2)cc1 returned PNC assembly inh 25, ALOX12 inhib -6%, LMNA splice mod 10%, ALDH1A1 block inconclusive and HPGD block -1%.
O=C(Nc1c2c(nn1-c1ccc(F)cc1)CS(=O)(=O)C2)C12CC3CC(CC(C3)C1)C2 was read as PNC assembly inh 7, ALOX12 inhib -1%, LMNA splice mod 8%, ALDH1A1 block 4µM* and HPGD block -13%.
C=CCSc1nc(-c2ccc3c(c2)OCO3)cc(C(F)(F)F)c1C#N was read as PNC assembly inh -96*, ALOX12 inhib -12%, LMNA splice mod 9%, ALDH1A1 block inconclusive and HPGD block inconclusive.
CCN(CC)S(=O)(=O)c1cccc(NC(=O)c2ccccc2Br)c1 was read as LMNA splice mod -25%[46 µM] and ALDH1A1 block 11µM*.
`O=S(=O)(Cc1cc(Oc2ccccc2)nc(-c2ccccc2)n1)c1ccccc1` gave PNC assembly inh -102*, ALOX12 inhib -8%, LMNA splice mod 27%, ALDH1A1 block 4% and HPGD block -15%.
Screening CCn1c(CSc2nc(C)cc(C)n2)nnc1SCC(=O)Nc1cccc2ccccc12 returned PNC assembly inh -107*, ALOX12 inhib -1%, LMNA splice mod 2%, ALDH1A1 block -3% and HPGD block 4%.
For COc1ccc(-c2noc(N3CCC(C(=O)N4CCN(c5cccc(OC)c5)CC4)CC3)n2)cc1 the results were LMNA splice mod -1%[46 µM].
Screening COC(=O)/C=C\c1cc(O)ccc1O returned ALOX12 inhib -9%, ALDH1A1 block inconclusive and HPGD block 2.2µM*.
`COc1ccc(Cl)cc1NC(=O)COC(=O)/C=C/c1c(C)nn(C2CCS(=O)(=O)C2)c1Cl` (centres undefined) gave PNC assembly inh 1, ALOX12 inhib -4%, LMNA splice mod inconclusive and ALDH1A1 block 25µM*.
For COc1ccc2[nH]c(-c3ccccc3)c(CCNC(C)=O)c2c1 the results were ALOX12 inhib 0%, ALDH1A1 block inconclusive and HPGD block inconclusive.
For CCOc1ccc(CCNC(=O)C2CCN(S(=O)(=O)N3CCCCC3)CC2)cc1OCC the results were PNC assembly inh 84, ALOX12 inhib -1%, LMNA splice mod 0%, ALDH1A1 block inconclusive and HPGD block -3%.
`CCNc1sc(S(C)(=O)=O)nc1S(=O)(=O)c1ccc(Cl)cc1` gave ALDH1A1 block -8%.
Screening COc1ccc(C(C)=O)cc1CN1C(=O)NC2(CCCCCCC2)C1=O returned LMNA splice mod 19%[46 µM] and ALDH1A1 block 6.3µM*.
`CC(=O)NCCNc1nc(-c2ccccc2Cl)nc2ccccc12` gave ALOX12 inhib 11%, LMNA splice mod -6%, ALDH1A1 block inconclusive and HPGD block -10%.
Screening O=C(CN1C(=O)CCC1=O)Nc1cccc(NC(=O)CN2C(=O)CCC2=O)c1 returned ALDH1A1 block 2%.
For O=C(Cn1c(=O)c2cccn2c2ccccc21)NCc1ccccc1F the results were LMNA splice mod 5%[46 µM].
`COC(=O)C=P(c1ccccc1)(c1ccccc1)c1ccccc1` gave ALDH1A1 block 13% and HPGD block -8%.
For CCC(C)c1ccc(Nc2ncccc2C#N)cc1 (centres undefined) the results were PNC assembly inh 51, ALOX12 inhib -7%, LMNA splice mod 16%, ALDH1A1 block inconclusive and HPGD block 18µM*.
For CCOC(=O)CNc1oc(-c2ccccc2)nc1-c1ccccc1 the results were ALOX12 inhib -1%, ALDH1A1 block -1% and HPGD block -5%.
`C=CCNC(=O)CSc1nc2cc(C(=O)OCC)ccc2n1CC` gave PNC assembly inh inconclusive, ALOX12 inhib 1%, LMNA splice mod 10%, ALDH1A1 block -5% and HPGD block 25µM*.
For Cn1c(CSCCOc2ccccc2)n[nH]c1=S the results were LMNA splice mod -24%[46 µM] and ALDH1A1 block -8%.
`N#Cc1c(NC(=S)NC(=O)c2ccccc2)sc2c1CCCC2` gave PNC assembly inh inconclusive, ALOX12 inhib -2%, LMNA splice mod -3%, ALDH1A1 block 3.2µM* and HPGD block 25µM*.
CCN(CC)S(=O)(=O)c1cc(C(=O)Nc2ccccc2[N+](=O)[O-])ccc1Cl was read as PNC assembly inh 41, ALOX12 inhib -11%, LMNA splice mod inconclusive, ALDH1A1 block -11% and HPGD block -7%.
For CC(=O)C1=C(C)NC(SCC(=O)c2ccccc2)=C(C#N)C1CC(C)C (centres undefined) the results were PNC assembly inh 6, ALOX12 inhib -22%, LMNA splice mod 4%, ALDH1A1 block 7.1µM* and HPGD block 32µM*.
